According to paper PMC4336329 (PLoS ONE, 2015):
Screen size: about 310,000 compounds; about 14,000 (4.5%) showed an effect of 50% or more. The effect is printed as a negative number. The list comes from a sample in which strong results are over-represented; it also holds similar structures and randomly drawn compounds.

The compounds below were run against human ether-à-go-go-related gene (hERG) potassium channel (human, UniProt Q12809) (assay: primary screen, population patch clamp on CHO cells stably expressing hERG; higher = less effect of the substance).
Chain of human ether-à-go-go-related gene (hERG) potassium channel (Q12809 whole entry, looked up): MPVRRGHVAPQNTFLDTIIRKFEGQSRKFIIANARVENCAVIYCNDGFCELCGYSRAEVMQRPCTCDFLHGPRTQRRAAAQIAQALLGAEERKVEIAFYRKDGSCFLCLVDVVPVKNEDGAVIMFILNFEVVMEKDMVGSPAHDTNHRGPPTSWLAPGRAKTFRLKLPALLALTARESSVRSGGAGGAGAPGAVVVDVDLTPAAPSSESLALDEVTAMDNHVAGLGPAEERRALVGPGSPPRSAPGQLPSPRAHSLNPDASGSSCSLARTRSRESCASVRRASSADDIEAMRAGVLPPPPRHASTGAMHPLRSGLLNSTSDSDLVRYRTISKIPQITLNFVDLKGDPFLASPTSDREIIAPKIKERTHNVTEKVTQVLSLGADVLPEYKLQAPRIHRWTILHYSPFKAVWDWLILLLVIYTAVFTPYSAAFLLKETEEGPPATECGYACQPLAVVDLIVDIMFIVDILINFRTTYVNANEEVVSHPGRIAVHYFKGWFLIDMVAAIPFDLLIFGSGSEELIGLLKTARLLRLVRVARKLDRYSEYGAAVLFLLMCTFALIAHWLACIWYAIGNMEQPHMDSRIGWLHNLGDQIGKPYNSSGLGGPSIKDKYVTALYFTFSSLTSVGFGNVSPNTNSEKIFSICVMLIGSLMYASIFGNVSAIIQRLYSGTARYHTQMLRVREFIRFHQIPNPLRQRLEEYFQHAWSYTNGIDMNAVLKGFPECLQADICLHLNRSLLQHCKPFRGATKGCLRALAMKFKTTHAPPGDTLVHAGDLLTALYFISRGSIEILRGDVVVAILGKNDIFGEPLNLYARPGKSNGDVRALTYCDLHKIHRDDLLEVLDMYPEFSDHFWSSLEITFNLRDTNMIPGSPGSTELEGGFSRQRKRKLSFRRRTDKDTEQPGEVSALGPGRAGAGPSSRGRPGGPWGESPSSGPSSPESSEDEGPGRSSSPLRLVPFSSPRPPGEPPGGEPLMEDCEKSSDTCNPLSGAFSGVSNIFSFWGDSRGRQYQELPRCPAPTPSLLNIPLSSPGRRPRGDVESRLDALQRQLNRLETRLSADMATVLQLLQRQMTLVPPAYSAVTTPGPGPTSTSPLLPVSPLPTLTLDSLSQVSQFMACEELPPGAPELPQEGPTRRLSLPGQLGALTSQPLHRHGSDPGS
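Note: peak tail current of the secondary pulse compared with the same well before compound.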

Row | SMILES | hERG current change (%, negative = inhibition) at 10uM
1 | O=C(COC(=O)c1ccccc1NS(=O)(=O)c1cccs1)NCC12CC3CC(CC(C3)C1)C2 | 5.15%
2 | CCN(CC(=O)NC(=O)Nc1ccccc1F)Cc1ccccc1 | 12.4%
3 | CCc1nc(N2CCN(C(=O)c3ccco3)CC2)c2c3c(sc2n1)CCCC3 | -65.3%
4 | Cl.c1ccc(CCn2nnnc2CN2CCN(C3CCCC3)CC2)cc1 | -3.4%
5 | Cc1ccc(CNC(=O)C23CN(Cc4ccccc4)CC2C(c2ccc([N+](=O)[O-])cc2)=NO3)cc1 (stereo not shown) | -43.7%
6 | CCC(=O)N1CCN(c2ccc(Cl)cc2NC(=O)Cc2ccccc2)CC1 | -46.3%
7 | Cc1cccc(CC2CC(=O)N(CCc3ccc4c(c3)OCO4)C2=O)c1 (stereo not shown) | 34.2%
8 | Cc1sc2nc(CN3CCOCC3)nc(NS(=O)(=O)c3ccc4c(c3)OCCO4)c2c1C | 6.33%
9 | C=CCn1c(Oc2ccc(C=O)cc2OCC)nc2c1c(=O)n(C)c(=O)n2C | 24.4%
10 | Cc1ccc(NC(=O)Cn2cnc3ccccc32)cc1C | -3.44%
11 | CSC1=NSC2=NC(=O)/C(=C\c3ccc(OC(=O)c4ccco4)cc3)C(=N)N12 | 9.54%
12 | O=C(NCCSc1ccccc1)c1ccc(Br)cc1 | 13.5%
13 | COc1cc(C(=O)NCC(c2cccnc2)N2CCN(C)CC2)cc(OC)c1OC (stereo not shown) | 12.9%
14 | C/C(=N/Nc1nc(C)cc(C)n1)c1ccc(Br)cc1 | -14.9%
15 | COc1ccc(CC(=O)OCC(=O)Nc2ccc(OC(F)F)cc2)cc1OC | -19.7%
16 | CS(=O)(=O)Nc1ccc(C2=NN(S(=O)(=O)c3ccc(F)cc3)C(c3ccco3)C2)cc1 (stereo not shown) | -70.2%
17 | Cc1ccccc1-n1ncc(C(C)NC(=O)c2ccccc2)c1C (stereo not shown) | -4.33%
18 | CC(=O)Nc1cccc(C(=O)NC(C)c2ccc(-n3ccnc3)cc2)c1 (stereo not shown) | -0.474%
19 | COc1ccc(-c2csc(N(CCCN(C)C)C(=O)c3ccc(Br)cc3)n2)cc1.O=C(O)C(=O)O | -44%
20 | O=C(NCCOc1ccc(Cl)cc1)C1CC(=O)N(c2ccc(F)cc2)C1 (stereo not shown) | -69.4%
21 | COc1ccc(NC(=S)N(CCCN2CCOCC2)Cc2cn(C)c3ccccc23)cc1 | -16.8%
22 | CCc1nnc(NC(=O)CSc2ccc(-c3ccc(C)cc3)nn2)s1 | 9.49%

Row | SMILES | hERG current change (%, negative = inhibition) at 10uM
23 | O/N=C/c1cn(-c2ccccc2)nc1-c1cccnc1 | -31.6%
24 | O=C(c1ccncc1)c1ccc(N2CCN(C3CC(=O)N(Cc4cccs4)C3=O)CC2)cc1 (stereo not shown) | -79.3%
25 | O=C(/C=C/c1ccc(F)cc1)NC(=S)N1C[C@H]2C[C@H](C1)c1cccc(=O)n1C2 | -22.9%
26 | CC(C)Sc1nsc2nc(=O)c(/C=C3\C=Nc4ccccc43)c(N)n12 | 11.7%
27 | O=C(OCCN1C(=O)c2ccccc2C1=O)C1CCN(S(=O)(=O)c2cccs2)CC1 | -31.9%
28 | N#CCCn1cc(C(=O)Nc2ccc(F)cc2)c(-c2ccccc2)n1 | -15.2%
29 | O=C(CCC1CCCC1)N1CCC(N2CCCCCC2)CC1.O=C(O)C(=O)O | -29.9%
30 | COCCC(=O)N1CCC(n2nccc2NC(=O)CCc2ccccc2)CC1 | 14.2%
31 | CCOC(=O)c1cnc2ccc(C)cc2c1NCCN1CCOCC1.Cl | -65.7%
32 | O=C(N/N=C/c1cccc(OC(=O)c2ccccc2Cl)c1)c1cccnc1 | -17%
33 | Cn1cccc1Cc1nnc(SCC(=O)NCCc2ccccc2)n1-c1ccc(F)cc1 | -21.6%
34 | COc1ccc(CNc2ncc(-c3ccccc3)n2C)c2ccccc12.O=C(O)C(=O)O | -34.5%
35 | Cc1ccc(C(=O)N/C(=C/c2cccc([N+](=O)[O-])c2)C(=O)NC(C)C)cc1 | -51.8%
36 | CC(C(=O)O)N1C(=O)c2cccc3cccc1c23 (stereo not shown) | 1.97%
37 | COc1ccc(NC(=O)CN(C)C(=O)c2c(-c3c(F)cccc3Cl)noc2C)cc1 | -16.2%
38 | CC(=O)NCCn1c(SCC(=O)OCc2ccccc2)nc2ccccc2c1=O | -60.2%
39 | CCCc1[nH]n(-c2ccc([N+](=O)[O-])cc2)c(=O)c1C=NCCCn1ccnc1 | -76.4%
40 | O=C(Nc1ccccc1)NC(Cc1ccc(O)cc1)C(=O)O (stereo not shown) | 17.4%
41 | COC(=O)[C@@H]1Cc2c([nH]c3ccccc23)C(C)(C)N1C(=O)CCl | 3.24%
42 | COc1ccc(Cl)cc1NC(=O)CN1CCC(NC(=O)C2CC2)CC1 | -52%
43 | CCCCNC(=O)c1cn(C)c2ccc(S(=O)(=O)N3CCCC3)cc2c1=O | 12.6%
